Source: PubChem BioAssay (NCATS)
“And” between values parts separate entries of the source, which are not always exact repeats. Equal entries are not always repeated. Inconclusive results are not listed. The source holds several records for some structures; these can differ, active in one and inactive in another. The source made the active and inactive calls. Calls follow the shape of the dose curve; as a rule, active = well fitted cell-killing curve with a large enough effect; inconclusive = small, poorly fitted or top-dose-only effect; inactive = flat fitted curve, though single readings scatter.

Assay: Cellular viability qHTS for adrenocortical cancer (ACC) cell line SW-13 (AID 1963989); also: nearly all actives have a fitted effect of over 65% in size;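 as to activity (max response): cells grown in serum-free medium with ITS supplement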
Details: SW-13 ACC cells viability, CellTiter-Glo, 48 h; activity (max response): active compounds read low
From the text: PI: Naris Nilubol, MD Surgical Oncology Program, National Cancer Institute (NCI) National Institute of Health (NIH), Bethesda, Maryland Adrenocortical cancer (ACC) is a rare malignancy with poor survival outcomes and few treatment options. Currently, mitotane is the only FDA-approved therapy for ACC. Although adjuvant radiation therapy is rarely utilized, it has the potential to improve survival in select cases. Through a quantitative high-throughput drug screen (qHTS), we identified auranofin (AF), a thioredoxin reductase (TXNRD) inhibitor, as a promising candidate drug. This study aims to evaluate whether AF can enhance the efficacy of radiation therapy in the treatment of ACC. Two human ACC cell lines, SW-13 and NCI-H295R, were screened using the National Center for Advancing Translational Sciences (NCATS) Pharmaceutical Collection (NPC) and the Mechanism Interrogation PlatE (MIPE) library (~4,991 compounds). CellTiter-Glo (Cat # G7570, Promega, Madison, WI) was utilized to measure cell viability. Described herein are the results of the corresponding viability assay.
PROTOCOL TABLE (as described by Inglese J, Shamu CE and Guy RK. 2007) SEQUENCE No. (e.g., 1, 2, 3, etc.); […] (e.g., Cells, Incubation, Reagent, etc.); VALUE; DESCRIPTION. 1; Cells; 5 uL; white, solid-bottom, 1536-well tissue-culture treated plates. 2; Time; overnight culture at 37C with 5% CO2. 3; Compounds and control; 23 nL; Kalypsis pin tool (Wako USA) equipped with a 1536-well pin head to transfer to the assay plates. 4; Time; 48 hours; 37C with 5% CO2. 5; Reagent; 4 uL; CellTiter-Glo luminescent substrate mix. 6; Time; 20 min at room temperature. 7; Detection; Luminescence; ViewLux plate reader NOTES (numbers refer to Sequence numbers above) 1. SW13 cells were harvested from a T175 flask and resuspended in ITS-supplemented DMEM serum-free medium at a concentration of 300 000 cells/mL. Then 5 uL of resuspended cells were dispensed into each well of white, solid-bottom, 1536-well tissue-culture-treated plates using a multidrop combi dispenser. The plates were covered with stainless steel gasket lids. 2-3. The plates were cultured overnight at 37C with 5% CO2. Twenty-three nL of compounds (eight selected concentrations from the NPC / MIPE) or positive control (10 mM stock of bortezomib) in DMSO was transferred to each well of the assay plate using a pin tool (Kalypsys, San Diego, CA, USA). The final concentration of the compounds in the 5 uL assay volume ranged from 0.5 nM to 46 uM. 4-6. After 48 hours of incubation at 37C and 5% CO2, 4 uL of CellTilter-Glo luminescent substrate mix (Promega, Madison, WI, USA) was added to each well. Then the plates were incubated for 20 minutes at room temperature. 7. After incubation, luminescence was measured using a ViewLux plate reader (PerkinElmer, Waltham, MA, USA) with a clear filter was used to measure the number of metabolically competent cells. To determine compound activity in the qHTS assay, the titration-response data for each sample was plotted and modeled by a four-parameter logistic fit yielding IC50 and efficacy (maximal response) values. […] REFERENCES: Inglese J, Shamu CE and Guy RK, Reporting data from high throughput screening of small molecule libraries, Nature Chemical Biology, 2007, 3(8): 438-441. doi.org/10.1038/nchembio0807-438.
% is scaled to controls: 0 for no effect and ±100 for the full control effect.

| Structure (SMILES) | activity (max response) | Potency |
| --- | --- | --- |
| CC(C)=CCC/C(C)=C/CC/C(C)=C/CCC(=O)OC/C=C(\C)CCC=C(C)C | 14.2% (inactive) |  |
| CC(C)C[C@@H](N)C(=O)O | 8.35% (inactive) |  |
| C[C@@]12C(=O)OC(=O)[C@]1(C)[C@H]1CC[C@@H]2O1 |  | 15.8 µM (active) |
| CN[C@@H]1[C@@H](O)[C@@H](O[C@@H]2[C@H](O)[C@H](O[C@H]3OC(CN)=CC[C@H]3N)[C@@H](N)C[C@H]2N)OCC1(C)O (stereo not given in full) | 5.55% (inactive) |  |
| CC(=O)c1cc2ccccc2s1 | 15.3% (inactive) |  |
| COc1ccc(C(=O)C2CCN(CC(=O)N(Cc3nc4c(c(=O)[nH]3)COCC4)CC3CC3)CC2)cc1 | 0.295% (inactive) |  |
| CCCC(=O)Nc1ccc(OCC(O)CNC(C)C)c(C(C)=O)c1 (stereo not given) | 0.0374% (inactive) |  |
| CC(C)C[C@@H]1[C@H](c2ccccc2)OC(=O)N1CCCN1CCCCCC1 | -14.7% (inactive) |  |
| COc1cc2c(Nc3ccc(Br)cc3F)ncnc2cc1OCC1CCN(C)CC1 | -8.28% (inactive) | 17.8 µM (active) |
| CNC1CCC(N(Cc2cccc(-c3ccncc3)c2)C(=O)c2sc3c(F)ccc(F)c3c2Cl)CC1 (stereo not given) |  | 10 µM (active) |
| Cc1cc(O[C@@H](CCC(F)(F)F)c2ccc(C(=O)NCCC(=O)O)cc2)cc(C)c1-c1ccc(C(C)(C)C)cc1 |  | 25.1 µM (active) |
| CCCCc1ccc2nc(NC(=O)OC)[nH]c2c1 |  | 51.7 nM (active) and 282 nM (active) |
| C[C@@]1(c2ncncc2F)NC(=O)c2cc(-c3cn[nH]c3)ccc21 | -10.1% (inactive) |  |
| NCCCCNCCCN | 4.66% (inactive) |  |
| CCOc1ccccc1N=Nc1c(C)[nH]n(-c2nc(-c3ccccc3)cs2)c1=O | -16.4% (inactive) |  |
| Cc1nc2n(c(=O)c1CCN1CCC(c3noc4cc(F)ccc34)CC1)CCCC2 | -10.2% (inactive) |  |
| COC(=O)Nc1cc(Nc2cc(NC3CC3)c3ncc(C#N)n3n2)c(Cl)c(N2CCN(C)CC2)c1 |  | 2.82 µM (active) |
| CCN(CC)C(=O)C1CN2CCc3cc(OC)c(OC)cc3C2CC1OC(C)=O (stereo not given) | -2.45% (inactive) |  |
| N[C@@H](Cc1c[nH]c2ccc(O)cc12)C(=O)O | 10.6% (inactive) |  |
| CCc1c(C(=O)NNC(=O)[C@@H](O)c2cc(F)cc(F)c2)ccc(O)c1C | -4.91% (inactive) |  |

| Structure (SMILES) | activity (max response) | Potency |
| --- | --- | --- |
| COc1cccc(Nc2ncnn3ccc(CN4CC[C@@H](N)[C@H](O)C4)c23)c1 |  | 0.316 µM (active) |
| NC(=O)Cc1cccc(C(=O)c2ccccc2)c1N | 0.0063% (inactive) |  |
| CC(=O)NS(=O)(=O)c1ccc(N)cc1 | 4.13% (inactive) |  |
| Cc1cc(-c2cnn3c(NCC4CC(C)(O)C4)cc(Oc4cccnc4)nc23)ccc1C(=O)NC1CC1 (stereo not given) | -6.44% (inactive) |  |
| Cc1ccc2c(Cl)cc(Cl)c(O)c2n1 | 9.37% (inactive) |  |
| O=C(NCC1CCCCN1)c1cc(OCC(F)(F)F)ccc1OCC(F)(F)F (stereo not given) | -4.23% (inactive) |  |
| O=C(O)CCCc1c[nH]c2ccccc12 | 1.46% (inactive) |  |
| Cc1cncc2cccc(S(=O)(=O)N3CCCN(C(=O)CN)C[C@@H]3C)c12 | -18.3% (inactive) |  |
| Cc1c[nH]c2nc(Nc3ccc(N4CCN(C)CC4)c(F)c3)nc(-c3cccc(CC#N)c3)c12 |  | 2.24 µM (active) |
| CCCCOC(=O)NS(=O)(=O)c1sc(CC(C)C)cc1-c1ccc(Cn2ccnc2)cc1 |  | 28.2 µM (active) |
| C[C@H](CS)C(=O)N1CCC[C@H]1C(=O)O | -1.14% (inactive) |  |
| O=C(Nc1ccc2[nH]nc(-c3ccncc3)c2c1)[C@@H]1CCN(CC(=O)N2CCN(c3ccc(-c4ncccn4)cc3)CC2)C1 |  | 4.47 µM (active) |
| Cc1oncc1C(=O)Nc1ccc(C(F)(F)F)cc1 | -12.3% (inactive) and -17.5% (inactive) |  |
| CN(C)[C@@H]1C(=O)C(C(=O)NCN2CCCC2)=C(O)[C@@]2(O)C(=O)C3=C(O)c4c(O)cccc4[C@@](C)(O)C3C[C@@H]12 (stereo not given in full) | -7.75% (inactive) |  |
| O=C(NCCS(=O)(=O)c1ccc(C(F)(F)F)cn1)c1ccc(Cl)cc1 | 0.68% (inactive) |  |
| O=C(/C=C\n1cnc(-c2cc(C(F)(F)F)cc(C(F)(F)F)c2)n1)NNc1ccccn1 |  | 11.2 µM (active) |
| CN[C@@H](C)C(=O)N[C@H](C(=O)N1CCC[C@H]1c1nc(C(=O)c2ccc(F)cc2)cs1)C1CCCCC1 | -7.41% (inactive) |  |
| NC(CSCC(=O)O)C(=O)O (stereo not given) | -12% (inactive) |  |
| COc1cc(C[C@@H](CO)[C@H](CO)Cc2ccc(O)c(OC)c2)ccc1O | -8.41% (inactive) |  |
